KDM4E inh: JMJD2E (human) inhibition; B2RXH2; JMJD2E catalytic domain, FDH-coupled NADH fluorescence (FDH is formaldehyde dehydrogenase); Potency, µM (highest dose often 57.1 µM), most hits filed as inhibitors; 1.6% of 230,000 active; AID 2147; active means well fitted inhibition curve with a large enough effect, not every such curve was filed as active; inconclusive means small, poorly fitted or top-dose-only effect, or another doubt; inactive means no such curve, though single readings can be large or run the other way; further: nearly all actives have a fitted effect of over 50% in size
Target sequence (B2RXH2 1-337 limits assumed): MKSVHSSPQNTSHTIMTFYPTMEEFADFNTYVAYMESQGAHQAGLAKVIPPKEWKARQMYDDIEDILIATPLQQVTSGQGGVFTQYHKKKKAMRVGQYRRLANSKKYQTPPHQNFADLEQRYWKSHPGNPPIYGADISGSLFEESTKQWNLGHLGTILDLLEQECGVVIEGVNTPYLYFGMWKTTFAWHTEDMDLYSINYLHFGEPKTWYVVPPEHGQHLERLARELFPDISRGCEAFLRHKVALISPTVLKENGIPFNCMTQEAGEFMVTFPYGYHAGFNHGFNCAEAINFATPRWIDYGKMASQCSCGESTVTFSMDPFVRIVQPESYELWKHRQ
NPSR antag: antagonists of human neuropeptide S receptor cAMP signaling. Q6W5P4. CHO-NPSR cells, cAMP TR-FRET, antagonist mode. Potency, µM (titrated, usually from 38.3 µM), usual class: inhibitors. 1% of 220,000 active; further: nearly all actives have a fitted effect of over 50% in size
Target sequence (Q6W5P4 whole entry, looked up): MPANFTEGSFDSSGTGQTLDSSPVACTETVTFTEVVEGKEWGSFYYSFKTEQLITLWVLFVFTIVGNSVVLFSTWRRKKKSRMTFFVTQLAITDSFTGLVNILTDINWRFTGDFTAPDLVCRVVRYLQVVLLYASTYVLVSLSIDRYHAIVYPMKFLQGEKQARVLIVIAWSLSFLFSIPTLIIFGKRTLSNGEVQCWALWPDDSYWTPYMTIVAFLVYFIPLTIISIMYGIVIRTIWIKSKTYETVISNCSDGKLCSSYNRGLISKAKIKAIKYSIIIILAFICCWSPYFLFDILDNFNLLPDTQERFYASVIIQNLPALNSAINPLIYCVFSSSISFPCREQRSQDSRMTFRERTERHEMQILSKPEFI
GCN5L2 inh: inhibitors of human GCN5L2 histone acetyltransferase; GCN5L2 HAT assay, ThioGlo1 CoA-SH fluorescence; Potency, µM (titrated, usually from 58.9 µM), most hits filed as inhibitors; 0.21% of 390,000 active; AID 504327
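Free CoA generated was detected with ThioGlo1 (50uM) fluorescence at Ex340nm/Em540nm, read immediately and after 20 min at room temperature. Enzyme, 20 nM in HEPES pH 7.5 buffer, saw compounds 15 min before adding 75uM H3(1-25) peptide and 70uM acetyl-CoA.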
Sfp PPTase inh: Sfp phosphopantetheinyl transferase inhibition. 3.5% of 310,000 active. Q9F4F7. Potency, µM, most hits filed as inhibitors. Biochemical Sfp PPTase activity, qHTS. AID 1490;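 further: the enzyme is Sfp with the accession as filed and its product quenches rhodamine fluorescence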
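Reaction rates are the 30-min fluorescence difference (ex 525, em 598 nm) in wells containing 15 nM Sfp, 5 uM rhodamine-CoA and 12.5 uM BHQ-2-YbbR at pH 7.6 with 10 mM MgCl2.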
Epigenetic reg: regulators of epigenetic silencing causing reporter derepression in mouse cells | murine LDR cells, GFP reporter derepression, 30 h | Potency, µM (highest dose often 53.9 µM), actives largely listed as activators | 0.2% of 280,000 active; further: nearly all actives have a fitted effect of over 60% in size
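Derepression of a silenced CMV-GFP reporter in murine LDR cells is scored by enumerating GFP-positive cells with a laser-scanning microplate cytometer after 30 hours of treatment at 37 C.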
IMPase Li cell: cell-permeable IMPase inhibitors with lithium potentiation; CHO-M1 cells, IP1 TR-FRET (IP-One), carbachol + lithium; Potency, µM (highest dose often 59.4 µM), most hits filed as inhibitors; 0.35% of 210,000 active;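 further: IP1 builds up when IMPase is blocked and the TR-FRET signal falls; nearly all actives have a fitted effect of over 50% in size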
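CHO cells stably expressing M1 receptor (2000/well) were cultured 16–30 h, then exposed to compounds with a small lithium addition for 30 min at 37C. IP1 was measured by TR-FRET competition; AC50 from Hill fits.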
Hits are given with their value; ! = repeats disagree. Rows were chosen to be rich in hits. Some 3.6% of all compounds tested hit in one or more screens of this group. Unless noted, the call rests on the fitted dose curve; in most records, active means well fitted curve in the direction sought with a large enough effect; inconclusive means small, poorly fitted or top-dose-only effect, or another doubt; inactive means no such curve, though single readings can be large; an effect the other way counts as inactive or inconclusive.

Screening CCC(C)n1c(O)c(/C=N/Nc2ccccc2)c(=O)[nH]c1=S (stereo unspecified) returned KDM4E inh inactive, NPSR antag inactive, GCN5L2 inh inactive, Sfp PPTase inh 45µM, Epigenetic reg inactive and IMPase Li cell inactive.
For CC(N)[C@H](O)c1ccc(O)c(O)c1 (stereo partly specified) the results were KDM4E inh 5.6µM, NPSR antag inactive, GCN5L2 inh inactive, Epigenetic reg inactive and IMPase Li cell inactive.
`O=C(CC1NCCC[C@H]1O)Cn1cnc2cc(Br)c(Cl)cc2c1=O` (stereo partly specified) gave GCN5L2 inh inactive and Sfp PPTase inh inconclusive.
`Cn1c(O)c(C(=Nc2ccccc2)SCc2ccc(Cl)cc2)c(=O)n(C)c1=O` gave KDM4E inh inactive, NPSR antag inactive, GCN5L2 inh inactive, Sfp PPTase inh 45µM and Epigenetic reg inactive.
`c1nc[nH]n1` gave IMPase Li cell inactive.
For CC(C)[C@@]1(NC(=O)[C@H]2CC3c4cccc5[nH]cc(c45)C[C@H]3N(C)C2)O[C@@]2(O)C3CCCN3C(=O)[C@@H](Cc3ccccc3)N2C1=O (stereo partly specified) the results were GCN5L2 inh inactive, Sfp PPTase inh 79µM!, Epigenetic reg inactive and IMPase Li cell inactive.
CC(C)C[C@H]1C(=O)N2CCCC2[C@]2(O)O[C@](NC(=O)[C@@H]3C=C4c5cccc6[nH]c(Br)c(c56)C[C@H]4N(C)C3)(C(C)C)C(=O)N12 (stereo partly specified) was read as KDM4E inh inconclusive, NPSR antag 13µM, GCN5L2 inh inactive, Sfp PPTase inh 45µM, Epigenetic reg inactive and IMPase Li cell inactive.
`CC12C=CC(=O)C=C1CCC1C2=CCC2(C)C1CC[C@@H]2C(=O)CN1CCN(c2cc(N3CCCC3)nc(N3CCCC3)n2)CC1` (stereo partly specified) gave GCN5L2 inh inactive, Sfp PPTase inh inconclusive, Epigenetic reg inactive and IMPase Li cell inactive.
CC(C)(C)c1cc(C=C(C#N)C#N)cc(C(C)(C)C)c1O was read as KDM4E inh inactive, NPSR antag inconclusive, GCN5L2 inh inactive, Sfp PPTase inh 56µM, Epigenetic reg inactive and IMPase Li cell inactive.
CCOP(=S)(OCC)N1CCOCCOCCN(P(=S)(OCC)OCC)CCOCCOCC1 was read as KDM4E inh inactive, NPSR antag inactive, GCN5L2 inh inactive, Sfp PPTase inh inactive, Epigenetic reg inactive and IMPase Li cell inactive.
`C/C=C/C=O` gave IMPase Li cell inactive.
COc1ccccc1CN1CCN(Cc2ccc(Cl)cc2)CC1 was read as KDM4E inh 20µM, NPSR antag inactive, GCN5L2 inh inactive, Sfp PPTase inh 79µM, Epigenetic reg inactive and IMPase Li cell inactive.
`CCN1CCN(Cc2ccc(C)cc2)CC1` gave KDM4E inh inactive, NPSR antag inactive, GCN5L2 inh inactive, Sfp PPTase inh inactive, Epigenetic reg inactive and IMPase Li cell inactive.
For NCC(O)c1cc(O)c(O)cc1F (stereo unspecified) the results were KDM4E inh 14µM, NPSR antag inconclusive, GCN5L2 inh inactive, Epigenetic reg inactive and IMPase Li cell inactive.
For CC1=NN(c2ccccc2)C(=O)/C1=C/c1c(O)[nH]c(=S)[nH]c1=O the results were KDM4E inh inactive, NPSR antag inactive, GCN5L2 inh inactive, Sfp PPTase inh 50µM, Epigenetic reg inactive and IMPase Li cell inactive.
For O=C(O)Cc1cnc[nH]1 the results were KDM4E inh 14µM, NPSR antag inactive, GCN5L2 inh inactive, Sfp PPTase inh 50µM, Epigenetic reg inactive and IMPase Li cell inactive.
`Cc1ccc(CN2CCN(Cc3ccccc3F)CC2)cc1` gave KDM4E inh 13µM, NPSR antag inactive, GCN5L2 inh inactive, Sfp PPTase inh inactive, Epigenetic reg inactive and IMPase Li cell inactive.
Screening O=C(O)[C@@H]1CSC(c2cccnc2)N1 (stereo partly specified) returned KDM4E inh inconclusive, Sfp PPTase inh 40µM, Epigenetic reg inactive and IMPase Li cell inactive.
O=C(O)CS(=O)(=O)C(c1ccccc1)c1ccccc1 was read as IMPase Li cell inactive.
Screening CN1C(=O)C(=Cc2ccc(-c3cccc(Cl)c3)o2)C(=O)N(C)C1=O returned KDM4E inh inactive, NPSR antag inactive, GCN5L2 inh inactive, Sfp PPTase inh inconclusive, Epigenetic reg inactive and IMPase Li cell inactive.
For CC1=NN(c2ccccc2)C(=O)/C1=C/c1c(O)[nH]c(=O)[nH]c1=O the results were KDM4E inh inactive, NPSR antag inactive, GCN5L2 inh inactive, Sfp PPTase inh inactive, Epigenetic reg inactive and IMPase Li cell inactive.
`COc1cc(C=C(C#N)C#N)cc(O)c1O` gave KDM4E inh 11µM, NPSR antag inactive, Epigenetic reg inactive and IMPase Li cell inactive.
N[C@@H](CP(=O)(O)O)C(=O)O was read as IMPase Li cell inactive.
CN1C(=O)C(=Cc2ccccc2Oc2ccc(Cl)c(F)c2)C(=O)N(C)C1=O was read as KDM4E inh inactive, NPSR antag inactive, GCN5L2 inh inactive, Sfp PPTase inh 56µM, Epigenetic reg inactive and IMPase Li cell inactive.
c1cncc(CNC2CCCC2)c1 was read as KDM4E inh 22µM, NPSR antag inactive, GCN5L2 inh inactive, Sfp PPTase inh inactive, Epigenetic reg inactive and IMPase Li cell inactive.
`CN(C)c1ccc(C=C(C#N)C#N)cc1` gave KDM4E inh inactive, NPSR antag inactive, GCN5L2 inh inactive, Sfp PPTase inh inactive, Epigenetic reg inactive and IMPase Li cell inactive.
`COc1c(C(C)(C)C)cc([N+](=O)[O-])c(C)c1[N+](=O)[O-]` gave IMPase Li cell inactive.
`CCOC(=O)c1c(/N=C/C2C(=O)NC(=S)NC2=O)sc2c1CCC2` gave KDM4E inh inconclusive, NPSR antag inactive, GCN5L2 inh inactive, Sfp PPTase inh 13µM, Epigenetic reg inconclusive and IMPase Li cell inactive.
For CCOC(=O)c1c(/N=C/C2C(=O)NC(=S)NC2=O)sc(C)c1C the results were KDM4E inh inactive, NPSR antag inactive, GCN5L2 inh inactive, Sfp PPTase inh 25µM, Epigenetic reg inactive and IMPase Li cell inactive.
Screening CC(C)C[C@H]1C(=O)N2CCC[C@@H]2[C@@]2(O)O[C@](NC(=O)[C@@H]3C=C4c5cccc6[nH]cc(c56)C[C@@H]4N(C)C3)(C(C)C)C(=O)N12 returned KDM4E inh inconclusive, GCN5L2 inh inactive, Sfp PPTase inh inactive, Epigenetic reg inactive and IMPase Li cell inactive.
`c1ccc(C(OC2CCCN(CCc3ccc4c(c3)OCO4)C2)c2ccccc2)cc1` (stereo unspecified) gave GCN5L2 inh inactive and Sfp PPTase inh inconclusive.
For O=C(CSC1c2ccccc2-c2ccccc21)N/N=C/c1ccc(C(=O)O)cc1 the results were KDM4E inh inactive, NPSR antag inactive, GCN5L2 inh inactive, Sfp PPTase inh inactive, Epigenetic reg inactive and IMPase Li cell inactive.
`NCCSC(c1ccccc1)c1ccccc1` gave IMPase Li cell inactive.
